# PostGolgi yeast = growth inhibition of a yeast mutant, post-Golgi transport screen. post-Golgi transport phenotypic cell assay. inhibition, % at 10 µM. actives 0.9% (n = 98,000). AID 739;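 also: yeast cells grown in 1536-well plates; yeast grown about 18 h at 30C before absorbance read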
# CYP2C9 inh = human CYP2C9 inhibition. P11712. CYP2C9 Supersomes, luciferin-H conversion, luminescence. inhibition, % at 5 µM. actives 20% (n = 96,000). AID 777;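 active = blocking of liver enzyme CYP2C9 beyond about 50% at 5 µM, limit read from the data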
# CYP2C9 act = CYP2C9 (human) activation; P11712; recombinant CYP2C9, luciferin-H conversion, luminescence; active compounds read high; factor 1 = untreated enzyme, 0 = blocked; activation factor at 5 µM; actives 1.4% (n = 96,000); AID 1024;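 active = activation factor of 2 or more for CYP2C9 at a 5 µM dose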;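 also: 0 = sulfaphenazole-blocked wells and 1 = vehicle-only wells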
# CYP2C19 inh = blocks human cytochrome P450 2C19 | CYP2C19 Supersomes, luciferin-H EGE luminescence, 30 min | inhibition, % at 5 µM | actives 21% (n = 96,000) | AID 778;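 active = CYP2C19 inhibition above a set limit at 5 µM in the primary screen, cut at about 50% in these data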;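 also: plate controls were negative control wells for no effect and 2.5 mM tranylcypromine positive control for full effect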
# Target sequence (P33261 whole entry, looked up): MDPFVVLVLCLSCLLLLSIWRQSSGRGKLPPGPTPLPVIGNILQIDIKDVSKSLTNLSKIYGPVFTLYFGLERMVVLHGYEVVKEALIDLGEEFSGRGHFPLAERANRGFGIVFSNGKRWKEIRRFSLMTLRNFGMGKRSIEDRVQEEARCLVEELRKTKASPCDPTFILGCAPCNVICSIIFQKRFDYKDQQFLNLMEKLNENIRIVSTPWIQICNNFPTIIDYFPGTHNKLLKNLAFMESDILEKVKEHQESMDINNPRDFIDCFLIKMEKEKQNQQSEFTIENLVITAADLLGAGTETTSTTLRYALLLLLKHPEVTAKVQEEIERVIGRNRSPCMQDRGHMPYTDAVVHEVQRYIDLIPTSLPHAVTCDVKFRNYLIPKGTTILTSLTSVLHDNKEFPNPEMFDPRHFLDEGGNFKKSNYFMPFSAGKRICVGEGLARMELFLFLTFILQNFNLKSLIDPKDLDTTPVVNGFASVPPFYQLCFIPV
# CYP2C19 activ = activators of human cytochrome P450 2C19; activation factor at 5 µM; recombinant CYP2C19, luciferin-H EGE luminescence; active compounds read high; 0 = fully inhibited enzyme, 1 = untreated enzyme; 96,000 tested, under 10 active; AID 1025;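 active = activation factor of at least 2 at 5 µM in the primary screen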;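 also: 0 = wells with 2.5 mM tranylcypromine and 1 = vehicle-only wells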
# PostGolgi ctrl = growth of the yeast control strain, post-Golgi counter-screen | actives 5% (n = 98,000) | inhibition, % at 10 µM | efflux-deficient yeast background strain, growth absorbance A615, 16 h
# Starred values were filed as active, the others as inactive; . = not tested or not shown. A selection: hits, their analogues and other compounds. The true share with any hit is near 32%. Rule as the data show it, unless noted: active = inhibition above about 30%; inactive = the rest.
SMILES,PostGolgi yeast,CYP2C9 inh,CYP2C9 act,CYP2C19 inh,CYP2C19 activ,PostGolgi ctrl
C=CCOC(=O)C(C#N)c1nc2ccccc2nc1N1CCN(c2ccccc2OC)CC1 (stereo not drawn),4,72*,0.3,31,0.7,12
CC1(C)NC(=O)N(CCOCCOc2ccccc2)C1=O,-5,18,0.8,48,0.5,5
COc1ccc(S(=O)(=O)N2CCN(CC(=O)Nc3cc(OC)cc(OC)c3)CC2)cc1,-2,-21,1.2,15,0.8,17
COC(=O)CCC(=O)Nc1ccc(Br)cc1,7,38,0.6,65*,0.3,11
Cc1cccc(N=c2oc3cc(O)ccc3cc2C(N)=O)c1,12,69*,0.3,18,0.8,18
CCN(CC)c1nc(-c2cccc(OC)c2O)nc2ccccc12,-3,-9,1.1,4,1,32*
CC(=O)N1CCN=C1SCc1ccccc1Cl,-13,-162,2.6*,41,0.6,7
COc1ccc(NC(=O)N2CCC(c3ccccc3)C2)c(OC)c1 (stereo not drawn),-3,-109,2.1*,85*,0.1,-1
O=C(NCc1ccccc1Cl)c1cnn2cccnc12,0,-68,1.7,41,0.6,9
COc1ccc2[nH]c(C)c(CN3CCC(C)CC3)c(=O)c2c1,14,-11,1.1,-15,1.2,-3
CC(C)c1nnc(NC(=O)c2sc3ccccc3c2Cl)s1,12,14,0.9,2,1,34*
CCOC(=O)c1ccc(NC(=O)CCC(=O)OC)cc1,0,15,0.8,18,0.8,30*
COc1ccc(-c2cnc(SCC(=O)Nc3cc(C)on3)n2Cc2ccco2)cc1,0,88*,0.1,61*,0.4,17
O=c1oc2ccccc2c(O)c1CN1CCCCC1,6,94*,0.1,52*,0.5,30*
CCOC(=O)N1CCN(c2nc3ccccc3nc2C(C#N)S(=O)(=O)c2ccc(C)cc2)CC1 (stereo not drawn),3,92*,0.1,33,0.7,18
Cc1cc(N2CCOCC2)nc2ccc(NC(=O)CCC(=O)N3CCCCC3)cc12,17,20,0.8,14,0.9,1
CCNC(=O)CN(c1ccccc1)S(=O)(=O)c1ccc(Cl)cc1,0,33,0.7,69*,0.3,6
COc1ccc(-c2noc(CCC(=O)NC3CCN(Cc4ccccc4)CC3)n2)cc1,-1,84*,0.2,73*,0.3,-6
O=C1CC(NCCC2=CCCCC2)C(=O)N1c1cccc(Cl)c1Cl (stereo not drawn),6,38,0.6,20,0.8,12
O=C(Cc1ncc(C(F)(F)F)cc1Cl)Nc1ccc(F)cc1,-5,10,0.9,91*,0.1,10
CCn1cc(C(=O)NCC2CCCO2)c(=O)c2cc(S(=O)(=O)N(C)C3CCCCC3)ccc21 (stereo not drawn),-2,61*,0.4,22,0.8,3
O=C(Nc1ccc(S(=O)(=O)N2CCCCCC2)cc1)C1CCCO1 (stereo not drawn),.,38,0.6,16,0.8,15
O=C(NC1CCCCC1)C(c1ccc2ncccc2c1)N(Cc1ccccc1)C(=O)c1cccs1 (stereo not drawn),-8,73*,0.3,11,0.9,1
Cc1ccc(N2C(N)=C(C#N)C(c3cccnc3)C3=C2CC(C)(C)CC3=O)cc1 (stereo not drawn),6,52*,0.5,23,0.8,7
Cc1noc(C)c1COC(=O)c1ccc2c(c1)OCCO2,-6,.,.,.,.,28
SMILES,PostGolgi yeast,CYP2C9 inh,CYP2C9 act,CYP2C19 inh,CYP2C19 activ,PostGolgi ctrl
COc1cc2[nH]c(=S)n(CCN3CCOCC3)c(=O)c2cc1OC,-2,8,0.9,35,0.6,2
C=CCC(C)(NCc1ccccc1)c1ccccc1 (stereo not drawn),-8,8,0.9,62*,0.4,9
Cn1c(=O)c2c(nc(NCc3ccco3)n2CC(O)COc2ccccc2)n(C)c1=O (stereo not drawn),-1,47,0.5,24,0.8,40*
COCCn1c(SCC(=O)NC(=O)NC(C)(C)C)nc2ccccc21,2,27,0.7,57*,0.4,4
O=CN(/C=C1\Sc2ccccc2C1=O)Cc1ccccc1,-2,56*,0.4,-2,1,-1
Oc1ccc(-c2nc3ncccn3c2Nc2ccc3c(c2)OCO3)cc1,5,59*,0.4,44,0.6,13
COC(=O)COc1ccc(S(=O)(=O)Nc2ccc(C(N)=O)cc2)cc1C,4,55*,0.5,20,0.8,2
COc1ccc(NC(=O)CCC(=O)Nc2nnc(C(F)(F)F)s2)c(OC)c1,0,65*,0.3,36,0.6,-2
O=C1C2CCCN2C(c2ccc(Cl)cc2)N1c1nccs1 (stereo not drawn),2,.,.,.,.,7
CC(=O)Cn1c(N2CCC(Cc3ccccc3)CC2)nc2c1c(=O)[nH]c(=O)n2C,-2,16,0.8,50*,0.5,10
CCN(CC)C(=O)C1CCCN(Cc2sccc2C)C1 (stereo not drawn),-9,1,1,11,0.9,0
CCOC(=O)C1=C(C)C(c2ccccc2OC)NC(=O)N1 (stereo not drawn),7,-3,1,4,1,4
COc1ccc(OC)c(NC(=O)c2nnn(Cc3ccc(Br)cc3F)c2N)c1,-13,6,0.9,38,0.6,31*
CC(=O)N1CCN(S(=O)(=O)c2ccc(S(=O)(=O)NC3CC3)cc2)CC1,-2,-3,1,-5,1.1,-4
Cc1c(CN(C)C)c2c(n1C)C(=O)c1ccc(Br)cc1-2,10,-1,1,0,1,13
COc1ccccc1CNC(=O)C(C)NS(=O)(=O)c1ccc(C)cc1 (stereo not drawn),-1,-108,2.1*,20,0.8,7
O=C1CC(N2CCSCC2)C(=O)N1CCc1ccccc1 (stereo not drawn),-4,-9,1.1,16,0.8,2
CC(C)C(=O)Nc1ccc(C(=O)NNC(=O)C(c2ccccc2)c2ccccc2)cc1,-2,6,0.9,-8,1.1,16
CCOc1ccccc1N1CC(C(=O)N2CCc3ccccc3C2)CC1=O (stereo not drawn),-1,6,0.9,30,0.7,-2
Cc1c(C(=O)N(C)C)sc(NC(=O)c2cccc([N+](=O)[O-])c2)c1C#N,1,-11,1.1,-23,1.2,4
COC(=O)CCC(=O)Nc1ccc(OC)cc1,5,1,1,-6,1.1,-13
O=C(Nc1ccc(Cl)cc1)N1CCCN(Cc2ccccc2F)C1,-7,24,0.8,50,0.5,-2
Cc1cc(C)c(C#N)c(SCSCc2ccccc2)n1,0,74*,0.3,99*,0,2
Cc1ccc(-c2nnc(CSc3nnc(C)s3)o2)cc1,11,4,1,17,0.8,19
CC1CN(C(=O)c2scc3c2OCCO3)CC(C)O1 (stereo not drawn),0,1,1,15,0.9,-1
Cc1cc(C)cc(N2CCCn3c2nc2c3c(=O)n(CCN3CCOCC3)c(=O)n2C)c1,-5,-2,1,-12,1.1,-4
COc1cc(C2C(C#N)=C(N)Oc3cc(N)ccc32)cc(OC)c1OC (stereo not drawn),7,.,.,.,.,7
